From PubChem BioAssay AID602144 (Vanderbilt Specialized Chemistry Center, 2011) come the findings set out here.

Values without a mark were called inactive. Active and inactive are the calls of the source. Rule as the data show it: active = remaining activity below about 50%; inactive = the rest.

By remaining activity is commonly meant the signal under treatment as a percentage of the control signal.

Phospholipase D1 (Homo sapiens), sequence (Q13393 whole entry, looked up): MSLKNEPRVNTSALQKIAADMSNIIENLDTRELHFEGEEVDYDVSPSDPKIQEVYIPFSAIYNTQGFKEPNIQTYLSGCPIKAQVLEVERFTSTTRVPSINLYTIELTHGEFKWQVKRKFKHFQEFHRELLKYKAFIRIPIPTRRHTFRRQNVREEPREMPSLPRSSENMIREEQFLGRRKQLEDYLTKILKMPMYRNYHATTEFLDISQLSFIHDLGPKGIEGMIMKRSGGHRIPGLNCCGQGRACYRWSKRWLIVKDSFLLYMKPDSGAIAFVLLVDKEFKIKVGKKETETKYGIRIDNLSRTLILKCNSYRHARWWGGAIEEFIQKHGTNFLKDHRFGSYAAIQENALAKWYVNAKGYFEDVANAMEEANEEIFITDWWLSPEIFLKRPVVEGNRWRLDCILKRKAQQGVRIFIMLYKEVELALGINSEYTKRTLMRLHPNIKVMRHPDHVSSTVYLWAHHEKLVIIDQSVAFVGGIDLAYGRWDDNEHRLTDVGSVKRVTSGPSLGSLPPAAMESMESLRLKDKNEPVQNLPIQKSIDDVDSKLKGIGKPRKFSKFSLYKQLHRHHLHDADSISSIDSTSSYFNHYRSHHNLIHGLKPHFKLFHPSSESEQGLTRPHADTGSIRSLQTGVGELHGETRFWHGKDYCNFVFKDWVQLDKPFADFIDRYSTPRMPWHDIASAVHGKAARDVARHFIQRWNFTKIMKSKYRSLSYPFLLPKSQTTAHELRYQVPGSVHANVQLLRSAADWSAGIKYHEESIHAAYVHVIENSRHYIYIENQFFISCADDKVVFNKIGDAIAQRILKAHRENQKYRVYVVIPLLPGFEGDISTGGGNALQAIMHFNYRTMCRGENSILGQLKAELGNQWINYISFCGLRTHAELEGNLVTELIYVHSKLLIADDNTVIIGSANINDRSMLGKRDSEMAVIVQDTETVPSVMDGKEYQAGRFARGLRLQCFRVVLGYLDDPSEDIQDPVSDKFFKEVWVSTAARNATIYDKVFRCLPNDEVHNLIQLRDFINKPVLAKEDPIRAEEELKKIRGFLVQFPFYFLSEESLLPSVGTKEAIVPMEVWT
Phospholipase D1 (Homo sapiens), sequence (Q13393 whole entry, looked up): as above

The assay addresses Phospholipase D1 (Homo sapiens) (UniProt Q13393). The experiment in a line: PLD1 inhibitors in cells, Calu-1 cells, single concentration (AID 602144).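 Also: tested at 200 nM.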 As to conditions: cellular PLD1 activity, stronger effect = lower value.
`O=C(NCCN1CCC2(CC1)C(=O)NCN2c1cccc(F)c1)C12CC3CC(CC(C3)C1)C2`: the remaining activity is 98.7%.
With `Cc1ccccc1C(=O)NCCN1CCC2(CC1)C(=O)NCN2c1cccc(F)c1` the figure was 97.2%; with `O=C(NCCN1CCC2(CC1)C(=O)NCN2c1ccccc1)c1ncc(F)cc1F`, 125%; with `O=C(NCCN1CCC2(CC1)C(=O)NCN2c1ccccc1)c1cccc(Cl)n1`, 132%.
With `O=C(NCCN1CCC2(CC1)C(=O)NCN2c1cccc(F)c1)c1cc2cc(F)ccc2[nH]1` the figure was 44% (active).
For `O=C(CCc1ccc(F)cc1)NCCN1CCC2(CC1)C(=O)NCN2c1ccccc1` the value was 69.5%.
In the case of `O=C(NCCN1CCC2(CC1)C(=O)NCN2c1ccccc1)c1cccnn1`, the remaining activity was 105%.
With `O=C(NCCCCCCN1CCC2(CC1)C(=O)NCN2c1ccccc1)c1ccc2ccccc2c1` the figure was 131%; with `O=C(c1ccc(F)c(F)c1)N(CCN1CCC2(CC1)C(=O)NCN2c1cccc(F)c1)C(=O)c1ccc(F)c(F)c1`, 101%.
